# Reference: PubChem BioAssay AID1794844 (National Center for Advancing Translational Sciences (NCATS), 2023)
# The whole screen tested about 2,800 compounds, of which fewer than 10 were called active. Roughly 7% stayed inconclusive and do not appear here. Calls come from the whole dose curve; as a rule, active = well fitted inhibition curve with a large enough effect; inconclusive = small, poorly fitted or top-dose-only effect; inactive = no such curve, though single readings can be large or run the other way. These entries were drawn from the full list. Where a call stands in place of a potency, no number is given.
# Target: Metallo-beta-lactamase type 2 (Klebsiella pneumoniae) (UniProt C7C422)
# Experiment: qHTS to identify inhibitors of the New Delhi Metallo-beta-lactamase (NDM): Nitrocefin screen against the machine-based learning selections.
# Conditions: NDM-1 enzyme, nitrocefin hydrolysis, absorbance 485 nm; series mostly up to 38.4 µM
# Text: Assay Submitter (PI): James Inglese Ph.D., Patricia Dranchak Ph.D., Mahesh Aitha Ph.D. Assay Development and Screening Technology Laboratory (ADST) National Center for Advancing Translational Sciences (NCATS), Rockville, MD National Institute of Health (NIH), Bethesda, Maryland The metallo-beta-lactamases (MBL) are a main antibiotic resistance mechanism evolved by bacteria. There is an urgent clinical need for MBL inhibitors to mitigate this growing threat. To support a machine-based learning study, qHTS has been used to experimentally test inhibitors identified by prediction tools.
# PROTOCOL TABLE (as described by Inglese et al., 2007) SEQUENCE No. (e.g., 1, 2, 3, etc.); […] (e.g., enzyme, Incubation, Reagent, etc.); VALUE; DESCRIPTION Primary Screen 1; NDM-1; 4 uL of 3 nM enzyme [2 nM final] in 50 mM HEPES (pH 7.0), 1 uM […], 0.01% Tween20; Use BioRaptr to dispense into two sets of Aurora black, clear bottom high base 1536-well plates 2; Compounds; 23 nL; Use Pin Tool (Wako) to transfer DMSO control and library compounds in DMSO 3; Incubate; >30 min 4a; Reagent; 2 uL of 50 uM nitrocefin [16.7 uM final] to one set of assay plates 4b; Reagent; 2 uL of 150 uM meropenem [50 uM final] to second set of assay plates 5a; Incubate; 15 min 5b; Incubate; 30 min 6a; Detector; Absorbance at 485 nm (bandwidth = 5 nm, 25 flashes/well) on Tecan Infinity 6b; Detector; Absorbance at 300 nm (bandwidth = 5 nm, 25 flashes/well) on Tecan Infinity NOTES (numbers refer to sequence above) 1; Column 1 of each plate received assay buffer without enzyme and columns 2-48 received enzyme for a final assay concentration of 2 nM. 2; Control plate contained DMSO in columns 1, 2, 3, and 4. 3; Compound interaction with enzyme. 4; Nitrocefin and meropenem substrates were prepared in the same assay buffer as step 1 for a final assay concentration of 16.7 uM and 50 uM, respectively, and added to all wells across respective sets of assay plates. 5; Default reader settings were applied for absorbance read at 485 nm (nitrocefin) or 300 nm (meropenem), bandwidth = 5 nm, 25 flashes/well. References: Inglese J, Shamu CE, Guy RK. 2007. Reporting data from high-throughput screening of small-molecule libraries. Nat Chem Biol. doi:10.1038/nchembio0807-438 Yasgar A, Shinn P, Jadhav A, Auld D, Michael S, Zheng W, Austin CP, Inglese J, Simeonov A. 2008. Compound Management for Quantitative High-Throughput Screening. J Lab Autom 13:79 - 89. doi:10.1016/j.jala.2007.12.004
# Potency is the fitted concentration of half-maximal effect.
# Metallo-beta-lactamase type 2 (Klebsiella pneumoniae), sequence (C7C422 whole entry, looked up): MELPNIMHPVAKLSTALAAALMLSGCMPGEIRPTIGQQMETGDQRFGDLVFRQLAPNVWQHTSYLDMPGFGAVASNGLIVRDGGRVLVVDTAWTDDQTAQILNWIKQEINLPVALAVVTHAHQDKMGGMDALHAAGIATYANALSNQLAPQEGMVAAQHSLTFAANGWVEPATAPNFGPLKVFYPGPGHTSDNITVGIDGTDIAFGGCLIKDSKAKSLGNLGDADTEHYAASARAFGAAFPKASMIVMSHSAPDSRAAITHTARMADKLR
row,SMILES,Potency
1,CNC(=O)C1(N2CCC[C@H]2C(=O)N2CCCC2)COC1,inactive
2,O=S(=O)(c1ccc(F)cc1)N1CCCC(Cc2noc(-c3cnccn3)n2)C1 (stereo not given),inactive
3,COCCOc1ncccc1-c1noc([C@@H]2CCCN2CC(C)(C)C)n1,inactive
4,COc1ccc(OC)c(CN2CCC3(CC2)Nc2ccccc2NC3=O)c1,inactive
5,C[S+](=O)([O-])Nc1cccc(-c2cc(-c3cccnc3)c3cncn3c2)c1,inactive
6,COc1ccc(-c2nnc3n2CCN(C(=O)C(C)(C)C)C3)cc1,inactive
7,CN1CCOc2c(C(=O)NCc3cccnc3)cc(-c3ccccc3O)cc21,inactive
8,COc1ccc(-c2cnc3[nH]cc(CC(=O)Nc4ccncc4)c3c2)cc1,inactive
9,O=C(C[C@@H]1CCNC[C@@H]1Cc1cc(CC2CCCCC2)on1)NC1CC1,inactive
10,COc1ccc(CC2(CO)CCN(c3nccc(N)n3)CC2)cc1,inactive
11,N[C@@H]1CCN(Cc2ccccc2OCc2ccc(Cl)cc2)C[C@H]1O,inactive
12,O=C(O)[C@]12CCCN[C@@H]1CCN(Cc1cnc(-c3ccccn3)nc1)C2,inactive
13,CN1C(=O)C(c2ccccc2)CC12CCN(C(=O)c1cccc(F)c1)CC2 (stereo not given),inactive
14,COc1ccc(OC)c(CNC(=O)CC2CCOCC2)c1,inactive
15,O=C(CCCc1ccccc1)N[C@@H]1CN(c2ccncn2)C[C@H]1CO,inactive
16,CCn1cnnc1CC1CCN(C(=O)NC)C1 (stereo not given),inactive
17,CCN(CC)C(=O)C[C@@H]1c2nc(NC(=O)N3CCOCC3)sc2C[C@@H]2[C@](C)(CO)[C@H](O)CC[C@]21C,inactive
18,O=C(Cc1c[nH]c2ncc(-c3ccccc3F)cc12)NCc1cccnc1,inactive
19,COc1ccccc1CCC(=O)NCc1nnc2ccc(-c3ccc(C)cc3)nn12,inactive
20,Clc1cccc(-c2cnc([C@@H]3COCCN3Cc3cnc[nH]3)[nH]2)c1,13.7 µM (active)
21,COc1ccccc1-n1cc(C(=O)NC[C@@H]2C[C@H](F)CN2)cn1,inactive
22,CN1CCCC1c1nc(C2CN(C(=O)c3ccsc3)C2)no1 (stereo not given),inactive
23,Cc1ccc2c(C)c(C(=O)N3CC(OCc4ccccc4F)C3)oc2c1,inactive
24,C[C@@H](c1ccccc1)N1C(=O)[C@@H]2CN(C(=O)c3ccco3)CCN2C1=O,inactive
25,COCCNC(=O)C[C@@H]1O[C@H](CNC(=O)c2cccc(F)c2)[C@@H](O)[C@H]1O,inactive
26,COc1cccc(N2C(=O)N[C@@H]3CCN(S(=O)(=O)c4ccccc4)[C@@H]3C2=O)c1,inactive
27,CCCc1cc(C(=O)N[C@@H]2COCC[C@H]2Oc2ccc(C(=O)O)cc2)n[nH]1,inactive
28,CC(C)(C)CC(=O)N1CC[C@H]2CC(=O)N(Cc3cccnc3)CC[C@H]2C1,inactive

row,SMILES,Potency
1,COc1nc2c(cc1CNC(=O)C1CCOC1)C(=O)N(CCc1ccccn1)C2 (stereo not given),inactive
2,O=C(O)C[C@@H]1CCN(C(=O)c2ccco2)C[C@@H]1CCN1CCOCC1,inactive
3,CCNC(=O)[C@@H]1C[C@H](NC(=O)c2ccccc2)CN1Cc1scnc1C,inactive
4,CS(=O)(=O)N1CC(C(=O)Nc2ccc(N3CCOCC3)cc2)C2(CCCCC2)C1 (stereo not given),inactive
5,COc1ccc(CC(=O)N2CC(CO)C3(CCNCC3)C2)cc1 (stereo not given),inactive
6,CSc1ncccc1C(=O)NC1CCCN(CCCc2ccccc2)C1 (stereo not given),inactive
7,OC(c1ccccc1)c1nc(Nc2ccc(C(F)(F)F)cc2)n[nH]1 (stereo not given),inactive
8,CN(C)C1CCN(c2nc(-c3ccncc3)nc3c2CNC3)C1 (stereo not given),inactive
9,Cc1ccc(O)c(CN2CC[C@@H](c3ccc(F)cc3)[C@H](O)C2)c1,inactive
10,CC(C)C[C@@H]1N[C@H](C(=O)NCCOc2ccccc2)Cc2c[nH]c3cccc1c23,inactive
11,COc1ccc(OC)c(CNC(=O)Cc2cccn2-c2ccc(C)cc2)c1,inactive
12,COC(=O)[C@H](NC(=O)[C@@H]1C[C@@H](NC(=O)c2ccncc2)CCN1S(=O)(=O)c1ccc(OC)cc1)C(C)C,inactive
13,Cc1ccc(CN2CC[C@@H]3[C@H]2C(=O)NC[C@H](CCC(=O)N2CC[C@@H](O)C2)N3C)cc1,inactive
14,CCOC(=O)C[C@@H]1C[C@@H](C(C)C)[C@H](CNC(=O)c2ccc(C#N)cc2)C=C1C,inactive
15,CC[C@H]1CN(C(=O)Nc2cccc(C(F)(F)F)c2)CC[C@H]1CC(=O)NC1CC1,inactive
16,O=C(Nc1ccccc1)O[C@@H]1CO[C@H]2[C@@H]1OC[C@@H]2NC(=O)c1ccc(C(F)(F)F)cc1,inactive
17,Cc1noc(C)c1S(=O)(=O)N1CCCN(Cc2ccncc2)C(c2ccccc2)CC(=O)NCC1 (stereo not given),inactive
18,Cc1ccc(C2(O)CCN(C(=O)c3cnn4cc(CCO)cnc34)CC2)nc1,inactive
19,COc1ccc2c(c1)nc1n2[C@@H](CNC(=O)c2ccncc2)COC1,inactive
20,COc1cc(=O)n2c(c1C(=O)NC1CCCCCC1)CCCC2,inactive
21,CCCN(CC1CCOC1)C(=O)Nc1cccc(F)c1C (stereo not given),inactive
22,C[C@@H](c1ccccc1)N1C(=O)[C@@H]2CN(C(=O)c3ccc(N(C)C)cc3)CCN2C1=O,inactive
23,CC(=O)N1CCN(c2cc(-c3noc([C@@H]4CCCN4Cc4ccccc4C)n3)ccn2)CC1,inactive
24,CS(=O)(=O)N1CCC(C2CCN(C(=O)Cc3cccc(F)c3)C2)CC1 (stereo not given),inactive
25,c1csc(CN2Cc3[nH]cnc3C[C@H]2c2nc(-c3ccc4c(c3)OCO4)no2)c1,inactive
26,CC1(C)CN(C(=O)c2ccccc2Oc2ccccc2)CC1(C)O (stereo not given),inactive
27,OCc1cccc(-c2ccc3ncc(Nc4cccc(F)c4)n3n2)c1,inactive
